Screening data: PubChem BioAssay, National Center for Advancing Translational Sciences (NCATS)
G9a inh – inhibitors of human histone lysine methyltransferase G9a. Potency, µM (titrated, usually from 102 µM), for the others: at the highest dose activity, negative = inhibition, actives largely listed as inhibitors. actives 8.8% (n = 350,000). Q96KQ7. G9a H3K9 monomethylation, AlphaScreen, 2 h. AID 504332; note: potency is the fitted concentration of half-maximal effect; % is set by controls: 0 for no effect and ±100 for the full control effect; nearly all actives have a fitted effect of over 75% in size
Target sequence (Q96KQ7 913-1193 limits assumed): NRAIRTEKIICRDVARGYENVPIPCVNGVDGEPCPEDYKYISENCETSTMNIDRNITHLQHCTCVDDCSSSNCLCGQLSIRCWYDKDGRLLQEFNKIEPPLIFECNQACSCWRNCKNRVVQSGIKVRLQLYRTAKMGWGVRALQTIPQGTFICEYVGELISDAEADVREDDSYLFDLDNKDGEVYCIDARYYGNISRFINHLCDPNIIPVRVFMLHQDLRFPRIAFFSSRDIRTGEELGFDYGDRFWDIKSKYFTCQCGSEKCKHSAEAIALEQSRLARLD
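Quantitative HTS format: methyltransferase activity on a biotin-tagged H3K9 peptide is measured by AlphaScreen, using a rabbit anti-monomethyl-H3K9 antibody with streptavidin donor and anti-IgG acceptor beads. Final levels are 20 nM enzyme, 500 nM peptide, 20 uM SAM; 2 h RT.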
CCT modulator – cytosolic chaperonin activity modulation; activity change, % (no concentration beside the values), hits read low; purified chaperonin ATPase assay, HTRF ADP detection, 30 min; actives 0.3% (n = 360,000); in the data active = activity change below about -30%; note: % is set by controls: 0 for no effect and ±100 for the full control effect
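TRiC (40 or 20 nM final, by batch activity) in 30 mM Tris pH 7.4, 100 mM KCl, 5 mM MgCl2, 1 mM DTT was treated with compound at 76 uM single dose, then 10 uM ATP, 30 min at 37 °C. ADP was read by HTRF Transcreener.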
VDR inh – vitamin D3 receptor (human) inhibition | VDR-SRC2-3 peptide fluorescence polarization, 2 h | Potency, µM, inactives show max response, negative = inhibition, most hits filed as inhibitors | actives 0.93% (n = 400,000); note: potency is the fitted concentration of half-maximal effect; % is set by controls: 0 for no effect and ±100 for the full control effect
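Compounds are added to VDR with labelled SRC2-3 coactivator peptide and held 2 h at room temperature. Inhibition of the VDR–peptide interaction is then read as a change in fluorescence polarization.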
Sfp PPTase inh – blocks B. subtilis Sfp PPTase activity | Q9F4F7 | Biochemical Sfp PPTase activity, qHTS | Potency, µM, for inactives: largest response in the series, negative = inhibition, actives largely listed as inhibitors | actives 3.5% (n = 310,000) | AID 1490;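 note: the enzyme is Sfp with the accession as filed and its product quenches rhodamine fluorescence; potency is the fitted concentration of half-maximal effect; 0% = enzyme reaction without inhibitor and -100% = no enzyme wells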
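After 15 min at room temperature with compound, 15 nM Sfp received 5 uM rhodamine-CoA plus 12.5 uM BHQ-2-ybbR (50 mM Hepes pH 7.6, 10 mM MgCl2). Rate came from the fluorescence difference over 30 min, ex 525/em 598 nm.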
PLK1 PBD inh – blocks phosphopeptide binding to human PLK1 polo-box domain | P53350 | Plk1 PBD binding of FITC phosphopeptide, fluorescence polarization | Potency, µM, without a hit: max response, negative = inhibition, hits mostly inhibitors | actives 2.8% (n = 360,000); note: potency is the fitted concentration of half-maximal effect; series mostly up to about 57 µM; % is set by controls: 0 for no effect and ±100 for the full control effect; nearly all actives have a fitted effect of over 65% in size
MmCpn inh – inhibitors of Methanococcus maripaludis chaperonin TRiC (MmCpn); purified Mm-Cpn ATPase, ADP Transcreener TR-FRET; Potency, µM (highest dose often 76.9 µM), inactives show top-dose activity, negative = inhibition, actives largely listed as inhibitors; actives 0.031% (n = 330,000); AID 504842; note: potency is the fitted concentration of half-maximal effect; % is set by controls: 0 for no effect and ±100 for the full control effect; nearly all actives have a fitted effect of over 80% in size
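TR-FRET (320 nm excitation; 590 and 665 nm emission) reports ADP made from 10 uM ATP by 25 nM enzyme; compounds were preincubated 10 min, reaction run 30 min, both at 37°C.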
VDR inh confirm – confirmation of human vitamin D receptor inhibitors | shares compounds with VDR inh | actives 89% (n = 840) | VDR-coactivator inhibition assay, qHTS confirmation | Potency, µM, usual class: inhibitors | AID 602199; note: potency is the fitted concentration of half-maximal effect
VDR FP – confirmation of human VDR-coactivator binding inhibitors, fluorescein label | shares compounds with VDR inh | VDR-coactivator binding, fluorescein fluorescence polarization | Potency, µM (highest dose often 57.1 µM), inactives show top-dose activity change, negative = inhibition, hits mostly inhibitors | actives 48% (n = 840) | AID 602200; note: potency is the fitted concentration of half-maximal effect
VDR bla reporter – confirmation of human vitamin D receptor inhibitors in reporter cells; shares compounds with VDR inh; VDR beta-lactamase reporter cells, FRET ratio; cells co-treated with VDR agonist LG190178; Potency, µM (top dose mostly 46.1 µM), without a hit: at the top dose activity change, negative = inhibition, actives largely listed as inhibitors; actives 23% (n = 840); AID 602202; note: potency is the fitted concentration of half-maximal effect; % is set by controls: 0 for no effect and ±100 for the full control effect
VDR viability – cell toxicity, VDR inhibitor hit counter-screen; cytotoxicity counter-screen, cell viability, qHTS; Potency, µM (highest dose often 48.3 µM), for the others: at the highest dose activity change, negative = cytotoxicity, usual class: cytotoxic; AID 602204; shares compounds with VDR inh; actives 18% (n = 840);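 note: potency is the fitted concentration of half-maximal effect; plate controls were DMSO for no effect and high-concentration cycloheximide for full effect; nearly all actives have a fitted effect of over 75% in size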
* = called active by the depositor; u = inconclusive; x = no result shown; [ ] = another dose, or the depositor's remark. The list is not random: actives were taken first. Their share in the collection is about 10%. Unless noted, calls come from the whole dose curve; as a rule, active = well fitted curve in the direction sought with a large enough effect; inconclusive = small, poorly fitted or top-dose-only effect, or another doubt; inactive = no such curve, though single readings can be large; an effect the other way counts as inactive or inconclusive.

SMILES	G9a inh	CCT modulator	VDR inh	Sfp PPTase inh	PLK1 PBD inh	MmCpn inh	VDR inh confirm	VDR FP	VDR bla reporter	VDR viability
O=C(O)c1ccc(S(=O)(=O)c2ccc([N+](=O)[O-])cc2[N+](=O)[O-])cc1	25µM*	0	22µM*	79µM*	8.4µM*	1%	11*	u	15%	-14%
Cc1ccc(N2CCn3c2nc2c3c(=O)n(CCCc3ccccc3)c(=O)n2C)cc1	u	x	-5%	x	x	x	x	x	x	x
CCOC(=O)CC(C(=O)OCC)C1CCCCC1=O (stereo not given)	x	x	x	23%	x	x	x	x	x	x
COc1cc(/C=C2\C(=O)ON=C2c2ccccc2)cc(Cl)c1O	35µM*	1	45µM*	-31%	u	1%	5.3*	199%	u	-28%
N#CC1=C(N)C(C#N)(C#N)C(c2cccnc2)C2CC(c3ccccc3)CC=C12 (stereo not given)	x	1	25µM*	-14%	27µM*	1%	u	8.9µM*	u	-16%
CC(C)c1cnc2c(c1SCc1cccc(F)c1)c(=O)n(C)c(=O)n2C	-41%[59 µM]	x	12%	x	x	x	x	x	x	x
CN(C(=O)CSc1nc2ccccc2[nH]1)c1ccc(F)cc1	-5%[59 µM]	x	-17%	x	x	x	x	x	x	x
COc1cc(/C=C/C(=O)c2cccc([N+](=O)[O-])c2)cc(OC)c1OC	u	2	u	-15%	u	3%	2.2*	2.5µM*	u	u
Cc1cc(C(=O)CSc2nc3ccccc3c(=O)n2C)c(C)n1CC1CCCO1 (stereo not given)	u	x	x	16%	x	-5%	x	x	x	x
O=C(/C=C/c1ccncc1)c1ccc2c(c1)OCCO2	50µM*	1	28µM*	-26%	-24%	u	27*	u	1%	-7%
COc1ccccc1C(=O)OCc1cc(=O)n2c(C)csc2n1	8%[59 µM]	x	1%	x	x	x	x	x	x	x
COc1ccc(C(=O)/C=C/c2ccccc2F)c(OC(=O)c2ccc([N+](=O)[O-])cc2)c1	-50%	0	u	9%	-2%	u	u	6.3µM*	u	-23%
COc1cc([N+](=O)[O-])ccc1-c1ccc(/C=C2\C(=O)ON=C2c2ccccc2)o1	x	0	u	x	2.7µM*	x	2.5*	1.8µM*	u	u
CC(C)(C)C1CCc2c(sc(NC(=O)Cn3nnc(-c4ccccc4F)n3)c2C#N)C1 (stereo not given)	2%[59 µM]	x	-13%	x	x	x	x	x	x	x
COC(=O)C1=C(C)N(Cc2ccco2)C(=O)/C1=C\c1ccc([N+](=O)[O-])cc1	18µM*	1	22µM*	20µM*	-27%	2%	u	28%	-29%	u
O=C(/C=C/c1ccc(Cl)cc1)c1ccc([N+](=O)[O-])o1	-14%[2.33 µM]	1	11µM*	x	u	1%	1.3*	1µM*	7.3µM*	1%
CCOc1cc(C(Nc2cc(C)ccn2)c2ccc3cccnc3c2O)ccc1OC (stereo not given)	3.2µM*	x	22µM*	x	x	x	7.1*	3.5µM*	-5%	u
O=C(CSc1nnc(-c2ccccc2Br)n1-c1ccccc1)c1ccc(F)cc1	-8%[59 µM]	x	3%	x	x	x	x	x	x	x
